The whole screen tested about 310,000 compounds, of which about 14,000 (4.5%) showed an effect of 50% or more. The effect is printed as a negative number. The sample as a whole holds a higher share of strong results than the screen did.
Target: human ether-à-go-go-related gene (hERG) potassium channel (human, UniProt Q12809)
Assay: primary screen, population patch clamp on CHO cells stably expressing hERG; higher = less effect of the substance
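Further: peak tail current of the secondary pulse compared with the same well before compound.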

Sequence of human ether-à-go-go-related gene (hERG) potassium channel (Q12809 whole entry, looked up): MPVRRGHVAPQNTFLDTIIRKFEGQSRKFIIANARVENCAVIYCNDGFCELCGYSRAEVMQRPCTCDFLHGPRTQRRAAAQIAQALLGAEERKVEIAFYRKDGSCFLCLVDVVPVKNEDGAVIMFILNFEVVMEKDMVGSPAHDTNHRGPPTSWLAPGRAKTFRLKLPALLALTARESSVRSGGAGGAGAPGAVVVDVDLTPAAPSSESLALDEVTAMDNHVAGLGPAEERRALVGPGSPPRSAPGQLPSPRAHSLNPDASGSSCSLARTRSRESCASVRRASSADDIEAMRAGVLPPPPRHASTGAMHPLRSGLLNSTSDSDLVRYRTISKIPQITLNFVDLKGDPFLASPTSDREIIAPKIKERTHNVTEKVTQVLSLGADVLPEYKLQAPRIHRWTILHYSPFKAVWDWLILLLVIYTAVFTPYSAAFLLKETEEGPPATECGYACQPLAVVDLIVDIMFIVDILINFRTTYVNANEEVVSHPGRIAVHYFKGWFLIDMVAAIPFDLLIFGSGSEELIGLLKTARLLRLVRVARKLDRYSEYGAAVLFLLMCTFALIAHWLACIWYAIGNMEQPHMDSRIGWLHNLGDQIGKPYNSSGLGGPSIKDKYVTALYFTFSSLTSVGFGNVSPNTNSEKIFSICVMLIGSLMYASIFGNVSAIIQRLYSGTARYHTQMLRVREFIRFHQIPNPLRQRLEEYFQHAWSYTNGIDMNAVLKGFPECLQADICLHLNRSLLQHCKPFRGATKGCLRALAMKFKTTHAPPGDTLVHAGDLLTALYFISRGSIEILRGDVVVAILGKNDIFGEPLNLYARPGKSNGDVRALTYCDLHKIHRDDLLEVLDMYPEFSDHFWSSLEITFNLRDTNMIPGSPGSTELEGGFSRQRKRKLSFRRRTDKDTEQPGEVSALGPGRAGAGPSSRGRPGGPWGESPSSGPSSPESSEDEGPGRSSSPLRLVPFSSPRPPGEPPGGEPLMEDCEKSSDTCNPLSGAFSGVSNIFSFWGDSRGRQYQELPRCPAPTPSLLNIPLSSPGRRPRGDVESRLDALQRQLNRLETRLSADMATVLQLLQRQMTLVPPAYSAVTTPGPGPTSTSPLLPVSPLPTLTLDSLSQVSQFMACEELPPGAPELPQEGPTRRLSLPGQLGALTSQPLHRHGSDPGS

Row | SMILES | hERG current change (%, negative = inhibition) at 10uM
1 | COc1ccccc1CN1CCN(Cc2ccc(Cl)cc2)CC1.O=C(O)C(=O)O | -62.5%
2 | CC(=O)Nc1ccc(NC(=O)C2CCCN(c3nnc(-n4cccc4)s3)C2)cc1 (stereo not shown) | 7.44%
3 | Cc1cc(-c2nnc(SCC(=O)Nc3cccc(F)c3)n2N)n[nH]1 | 6.38%
4 | O=C(N/N=C/c1cccc([N+](=O)[O-])c1)C1COc2ccccc2O1 (stereo not shown) | -29.1%
5 | CCc1ccccc1NC(=O)CSc1nc2ccccc2nc1N1CCOCC1 | -15.1%
6 | Cc1ccc(NC(=O)CN2CCC(NC(=O)c3cccc(F)c3)CC2)cc1C | -41.3%
7 | CCCN(CCC)CC(O)CN(c1cc([N+](=O)[O-])ccc1OC)S(=O)(=O)c1ccccc1.Cl (stereo not shown) | -60.4%
8 | CCOc1ccc2nc(/N=C/c3nc(-c4ccccc4)oc3O)sc2c1 | 4.73%
9 | O=C(Cn1cc(C(=O)C2CC2)c2ccccc21)NCc1ccccc1 | 3.43%
10 | CC(=O)Nc1ccc(N2C(=O)c3cccc4c(O)ccc(c34)C2=O)cc1 | 13.4%
11 | COc1ccc(NC(=O)CSc2nc3ccccc3c(=O)n2CCCN2CCCCC2)c(OC)c1 | -65.7%
12 | CCCn1c2ccccc2c2cnn(CC(=O)NC3CCCCC3C)c(=O)c21 (stereo not shown) | 11.7%
13 | S=C(c1ccccc1)N(c1ccccc1)c1ccccc1 | 7.21%
14 | COC(=O)C1=NN(C(=O)c2cccc(Cl)c2)C(O)(C(C)(C)C)C1 (stereo not shown) | 8.11%
15 | COCCCNCCOCCOc1ccc(Cl)cc1C(C)(C)C.O=C(O)C(=O)O | -50.6%
16 | O=C(CC(NS(=O)(=O)c1ccc(Cl)cc1)c1ccco1)NC1CCCC1 (stereo not shown) | -8%
17 | O=C(CN1CCC(C(=O)c2ccc(F)cc2)CC1)Nc1ccc(F)cc1 | -64.7%
18 | COc1ccc(-n2nc3c(c2NC(=O)CCCCl)CSC3)cc1 | -1.78%
19 | O=C(CSc1ccc(-c2ccc(Br)cc2)nn1)N1CCOCC1 | -18.7%
20 | CC12CCC(=O)N1C(C(=O)Nc1cccc(S(=O)(=O)N3CCCCC3)c1)CS2 (stereo not shown) | -43.9%
21 | Cc1ccc(C(=O)NCCNC(=O)c2ccc(C)nc2)cc1 | 5.21%
22 | CCN(CC)CCNC(=O)c1cn(CC)c2ccc(S(=O)(=O)N(C)C3CCCCC3)cc2c1=O | -67.2%

Row | SMILES | hERG current change (%, negative = inhibition) at 10uM
23 | CCC(C)[C@H](NC(=O)OC(C)(C)C)C(=O)N/N=C/c1ccc2cc(OC)ccc2n1 (stereo partly shown) | -13.7%
24 | Cc1ccc(C)c(NS(=O)(=O)c2ccc(NC(=O)CSc3ccc(Cl)cc3)cc2)c1 | 17.8%
25 | Cc1ccc(NC(=O)CSc2nc3ccccc3c3nc(CCn4cncc4C)nn23)c(C)c1 | 2.77%
26 | Cc1ccccc1Oc1cc(-n2ncc(Cl)c(Cl)c2=O)ncn1 | 6.67%
27 | CC(C)C1N=C2c3ccccc3N=C(SCC#N)N2C1=O (stereo not shown) | 5.14%
28 | C=CCN(CC=C)S(=O)(=O)c1ccc(NC(=S)NC(=O)/C=C/c2cccc3ccccc23)cc1 | 1.52%
29 | Cc1cc(C)c(C(=O)N2CCCC(Nc3ccc(F)cc3)C2)o1 (stereo not shown) | 9.39%
30 | O=C(Nc1cc(Cl)ccc1-n1cncn1)c1ccc(F)c(S(=O)(=O)N2CCOCC2)c1 | -44.6%
31 | Cn1c(CCNC(=O)c2ccco2)nc2cc(NS(=O)(=O)c3ccccc3)ccc21 | -6.01%
32 | COc1ccc(CCN2CC(C(=O)NCCc3ccc(C(F)(F)F)cc3)CCC2=O)cc1 (stereo not shown) | -46.8%
33 | CCn1c(C)nc2c(=O)oc3ccccc3c21 | -9.57%
34 | Cc1cc(/C=C(\C#N)C(=O)NCc2ccco2)c(C)n1-c1cccnc1 | -23.2%
35 | c1ccc(-c2nnc(SCc3nc4ccccc4[nH]3)n2Cc2ccco2)cc1 | -22.4%
36 | CCN(CC)CC(=O)Nc1ccc(-c2nc3cc(NC(=O)CN(CC)CC)ccc3o2)cc1 | -18.1%
37 | COc1ccc(CCn2c(=N)c(C(=O)NCC3CCCO3)cc3c(=O)n4ccccc4nc32)cc1OC (stereo not shown) | -75.9%
38 | O=C(CN(Cc1ccccc1)C(=O)c1ccco1)NCc1ccc(F)cc1 | -31.6%
39 | Cc1ccc2oc(C(=O)Nc3cc(C)on3)c(C)c2c1 | -1.98%
40 | O=C(CSc1ccc(-c2ccco2)nn1)c1ccc(F)cc1 | -25.8%
41 | CCN(CC)CCNC(=O)CSc1c2c(nc3cc(Cl)ccc13)CCCC2 | -64.1%
42 | CC[C@]12CCCN3CCc4c(n(c5ccccc45)C(=O)C1)[C@@H]32 | -75%
43 | O=C(c1cc2ccccc2o1)N1CCN(S(=O)(=O)/C=C/c2ccccc2)CC1 | -30.8%
44 | OC(CCCN1CCC(O)(c2ccc(Cl)cc2)CC1)c1ccc(F)cc1 (stereo not shown) | -75.7%

Row | SMILES | hERG current change (%, negative = inhibition) at 10uM
45 | COc1cccc(C(c2c(NC(=O)c3ccccc3)sc(C)c2C)N2CCN(C)CC2)c1 (stereo not shown) | -17.6%
46 | CC(C(=O)NC1CCCCC1)N1CCN(S(=O)(=O)c2cccs2)CC1 (stereo not shown) | -9.2%
47 | Cc1ccc(-c2c(C#N)c(N)nc3c2CCCCC3)o1 | -5.84%
48 | Cc1cc(OCC(=O)NCCCn2ccnc2)c2c(C)c(C)c(=O)oc2c1 | -63.6%
49 | Cn1c(=O)[nH]c(=O)c2c1nc(N(CCO)Cc1ccccc1)n2CCCc1ccccc1 | -64.6%
50 | CN(c1ccc(O)cc1)S(=O)(=O)c1ccc2ccccc2c1 | -12.8%
51 | NS(=O)(=O)c1ccc(CCNC(=O)CCCCCNc2nc(=S)[nH]c3ccccc23)cc1 | 24.4%
52 | COc1ccc(CN2CCN(C(=O)c3cccs3)CC2)cc1.O=C(O)C(=O)O | -7.86%
53 | O=C(NC(=S)Nc1ccccc1N1CCCC1)c1ccc(-c2cccc([N+](=O)[O-])c2)o1 | -26.7%
54 | CCOC(=O)C(NC(=O)C1CCCN1C(=O)OCc1ccccc1)C(=O)OCC (stereo not shown) | -0.938%
55 | CSCC[C@H](NC(=O)OCc1ccccc1)C(=O)O | -2.24%
56 | CC(=O)c1cccc(NC(=O)COC(=O)c2ccccn2)c1 | 5.33%
57 | O=C(CCCc1nc2ccccc2s1)NCc1ccc(F)cc1 | -37.4%
58 | CCN(CC)S(=O)(=O)c1cc(C)c(C)cc1OCC(=O)NC1CCCC1 | -23.1%
59 | COc1ccc(NC(C)=O)cc1NC(=O)c1ccc(Cl)cc1 | -18.2%
60 | Cc1nc(N2CCN(C(=O)c3ccco3)CC2)c2c3c(sc2n1)CCC3 | -54.8%
61 | CCO[C@@H]1OC(C(=O)NCc2nc3ccccc3[nH]2)=C[C@H](c2csc3ccccc23)[C@H]1CCCO | -34.1%
62 | COc1cnc(-c2ccccn2)nc1Oc1ccc(C(C)(C)C)cc1 | -2.72%
63 | COc1ccc(S(=O)(=O)N2CCC(N3CCCC3)CC2)cc1 | 22.3%
64 | Cc1ccc(S(=O)(=O)N(C)c2c(C)ccc(S(=O)(=O)N3CCN(C=O)CC3)c2C)cc1 | -42.8%
65 | CCOc1cc(C2C(C(=O)OC)=CN(C3CCCC3)C=C2C(=O)OC)cc(Br)c1O | -1.51%
66 | CCOc1ccc(S(=O)(=O)N2CCN(CN3C(=O)CC4(CCCC4)C3=O)CC2)cc1 | -8.79%

Row | SMILES | hERG current change (%, negative = inhibition) at 10uM
67 | Cc1nn(S(=O)(=O)c2ccc(Cl)cc2)c(C)c1S(=O)(=O)N1CCOCC1 | 20.9%
68 | CC(=O)c1ccc(NC(=O)CCc2nnc3ccc(NCc4ccco4)nn23)cc1 | 9.4%
69 | O=C(c1ccco1)N1CCN(C(=O)c2cc3sccc3n2Cc2ccccc2)CC1 | -55.6%
70 | O=C(CN1C(=O)NC2(CCCCC2)C1=O)N1CCN(S(=O)(=O)c2ccc(Cl)s2)CC1 | 4.79%
71 | c1ccc2c(c1)nnn2-c1ncnc2sc3c(c12)CCCC3 | -12.2%
72 | CC1(C)CC2(CCO1)OC(=O)CC2C(=O)Nc1ccccc1Cl (stereo not shown) | 1.54%
73 | Cn1nc(C(=O)N2CCN(C(c3ccccc3)c3ccccc3)CC2)c2ccccc2c1=O | -35.2%
74 | COc1ccc(-c2c(-c3cc(OC)cc(OC)c3)n(C)c3ccc(-c4cccc5[nH]ccc45)cc23)cc1 | 16.7%
75 | CCCCCSc1cc(O)c(C(CNC)C(C)C)cc1OC.O=C(O)/C=C\C(=O)O (stereo not shown) | -12.9%
76 | CC1CC(C)CN(C(=O)Nc2ccccc2F)C1 (stereo not shown) | 22.9%
77 | COc1ccc(CCNC(=O)C(=O)NCC2OCCN2S(=O)(=O)c2ccc(OC)cc2)cc1 (stereo not shown) | -47.3%
78 | OCC1(Cc2ccccc2)CCN(C2CCN(c3ccc(F)c(F)c3)CC2)CC1 | -112%
79 | O=C1C=C(Nc2ccc(Cl)cc2)CC(c2ccc(Cl)cc2)C1 (stereo not shown) | -2.27%
80 | O=C(NCc1ccc2c(c1)OCO2)c1ccc(CN2CCOCC2)cc1 | 15.3%
81 | O=C(c1ccc(N2CCN(C(=O)c3cccc(F)c3)CC2)cc1)c1cccc(F)c1 | -12.5%
82 | O=C(COc1ccc2ccccc2c1)N/N=C/C1CC=CCC1 (stereo not shown) | 1.93%
83 | O=C(NCCN1CCN(C(=O)c2c(F)cccc2F)CC1)C(=O)Nc1ccc(Cl)cc1 | -32.5%
84 | Cc1cccn2c(=O)c3cc(C(=O)NCCN4CCOCC4)n(C)c3nc12 | -3.18%
85 | COc1ccc(CCC(C)N2CCc3ccccc3C2)cc1 (stereo not shown) | -61.7%
86 | O=C1NC(=O)N(c2ccc(Cl)cc2)C(=O)/C1=C\c1ccc(Sc2nc3ccccc3[nH]2)o1 | -65.6%
87 | CCOc1ccc(S(=O)(=O)NC(C)C(=O)NCc2ccc3c(c2)OCO3)cc1 (stereo not shown) | 2.83%
88 | COc1ccc(SCCN2CCN(CC(C)C)CCC2=O)cc1 | -42.9%

Source: PMC4336329 (PLoS ONE, 2015)
